Some test systems named below: NCI-H23 lung; NCI-H226 lung; NCI-H322M lung; HOP-62 NSCLC; NCI-H460 lung; HOP-92 NSCLC; NCI-H522 lung; A549/ATCC NSCLC; 786-0 renal; COLO 205 colon.
Common to all, as to assay: NCI-60 one-dose screen, 48 h (100 = growth as untreated, 0 = no growth, -100 = all killed)
Details in all cases: 10 µM unless noted

This is an account of results in PubChem BioAssay (NCI).

This is part of a sample that, as a whole, favours compounds with a hit. Of some 83,000 tested, about 20% had one in any assay.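 The endpoint reported here, percent growth, reads 100 for growth as untreated, 0 for no net growth and -100 for all cells dead.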 Values without a mark were called inactive. The source made the active and inactive calls. The calls were made as follows: active = growth percent below 10; inactive = the rest.

Turning to `CCCCNC(=O)Oc1ccc(/C(=C(/C)Cc2ccc(OC)cc2)c2ccc(OCCN(CC)CC)cc2)cc1`, the growth in the experiment with NCI-H23 lung is 97%; with NCI-H226 lung, 101%; with NCI-H322M lung, 84.9%; in the experiment with HOP-62 NSCLC, 91.5%; in the experiment on NCI-H460 lung, 53.3%; in the experiment with HOP-92 NSCLC it was 52.6%. Further, the growth was 85.3% in the experiment on NCI-H522 lung, 61.2% in the experiment on A549/ATCC NSCLC, 69% in the experiment on 786-0 renal and 46.8% in the experiment with COLO 205 colon.

`CCOC(=O)C1=C(c2ccccc2)N=C2SC=C(c3ccc(Cl)cc3)N2C1c1ccc(Br)cc1` (stereo not given): the growth was 69.8% in the experiment on NCI-H23 lung; 76.6% in the experiment on NCI-H226 lung; 90.9% in the experiment on NCI-H322M lung; 90.7% in the experiment with HOP-62 NSCLC; 85% in the experiment on NCI-H460 lung; 56.1% with HOP-92 NSCLC. In addition, the growth with NCI-H522 lung was 69.3%; with A549/ATCC NSCLC, 84.5%; in the experiment with 786-0 renal it was 80.6%; in the experiment with COLO 205 colon it was 83.1%.

In the case of `COC1=CC(c2ccc[nH]2)=N/C1=C\c1[nH]c(C)c(CC(=O)NCc2ccccc2)c1C`, the growth is 23.9% in the experiment with NCI-H23 lung; 28.8% with NCI-H226 lung; 42.7% with NCI-H322M lung; 20.6% in the experiment with HOP-62 NSCLC; 10.9% in the experiment on NCI-H460 lung; -7.96% (active) in the experiment on HOP-92 NSCLC. Also, the growth with NCI-H522 lung was 17%; in the experiment with A549/ATCC NSCLC, 18.1%; in the experiment with 786-0 renal, -42.7% (active); in the experiment on COLO 205 colon it was 1.08% (active).

Regarding `Nc1nc2ccccc2c2c1S(=O)(=O)c1ccc(Cl)cc1C2=O`, the growth in the experiment with NCI-H23 lung was 37.9%; in the experiment on NCI-H226 lung, 63.1%; with NCI-H322M lung it was 63%; in the experiment on HOP-62 NSCLC, 30.2%; in the experiment on NCI-H460 lung, 23.5%; in the experiment with HOP-92 NSCLC, -25.4% (active). The growth in the experiment with NCI-H522 lung was -73.5% (active); in the experiment on A549/ATCC NSCLC it was 46.8%; in the experiment on 786-0 renal, 16.2%; in the experiment on COLO 205 colon it was -18% (active).

Turning to `Fc1ccc(CNc2c3ccccc3nc3ccccc23)c(F)c1`, the growth in the experiment on NCI-H23 lung is 42.8%; with NCI-H226 lung it was 54.8%; with NCI-H322M lung, 49.2%; in the experiment on HOP-62 NSCLC it was 57.2%; with NCI-H460 lung, 20%; with HOP-92 NSCLC it was -2.61% (active). Also, the growth is 42.3% with NCI-H522 lung, 40.1% in the experiment on A549/ATCC NSCLC, 47.6% in the experiment on 786-0 renal and 26.8% with COLO 205 colon.

Take `O=C(NCCNc1nccc(Nc2ccc(S(=O)(=O)Nc3ccccn3)cc2)n1)c1cccc([N+](=O)[O-])c1`: the growth in the experiment with NCI-H23 lung is 97.4%; in the experiment with NCI-H226 lung, 98.7%; in the experiment on NCI-H322M lung it was 106%; with HOP-62 NSCLC, 99.2%; with NCI-H460 lung, 104%; with HOP-92 NSCLC, 102%. The growth was 82% with NCI-H522 lung, 94.8% in the experiment with A549/ATCC NSCLC, 98% in the experiment on 786-0 renal and 110% in the experiment with COLO 205 colon.

For `O=C(COc1ccc(-c2nc3cc(Cl)c(Cl)cc3[nH]2)cc1)N=Nc1c(O)[nH]c2ccc(Cl)cc12`, the growth in the experiment on NCI-H23 lung is 70.1%; with NCI-H226 lung it was 80.8%; in the experiment on NCI-H322M lung it was 94.9%; in the experiment with HOP-62 NSCLC, 89.9%; with NCI-H460 lung, 46.4%; in the experiment on HOP-92 NSCLC, 77.1%. The growth is 97.9% in the experiment with NCI-H522 lung, 75.9% in the experiment on A549/ATCC NSCLC, 68.7% in the experiment with 786-0 renal and 56.2% with COLO 205 colon.

As to `NC(Cc1ccc(O)c([N+](=O)[O-])c1)C(=O)O` (stereo not given), the growth in the experiment on NCI-H23 lung was 98.5%; with NCI-H226 lung it was 101%; with NCI-H322M lung, 107%; with HOP-62 NSCLC it was 105%; in the experiment with NCI-H460 lung, 113%; in the experiment with HOP-92 NSCLC it was 67.4%. Also, the growth in the experiment with NCI-H522 lung was 94.7%; in the experiment on A549/ATCC NSCLC, 100%; in the experiment with 786-0 renal it was 99.2%; in the experiment with COLO 205 colon it was 122%.

As to `O=S(=O)(NCCNc1nccc(-c2c(-c3ccc(F)c(O)c3)nc3occn23)n1)c1ccc(Cl)cc1`, the growth is 80.3% in the experiment on NCI-H23 lung; 102% with NCI-H226 lung; 97.1% in the experiment on NCI-H322M lung; 101% in the experiment with HOP-62 NSCLC; 76.7% in the experiment with NCI-H460 lung; 70.4% in the experiment with HOP-92 NSCLC. In addition, the growth in the experiment on NCI-H522 lung was 76.6%; in the experiment with A549/ATCC NSCLC it was 77.9%; in the experiment with 786-0 renal, 109%; in the experiment with COLO 205 colon, 67.7%.

`Cc1ccc(NC(=O)c2sc3nc(C)c(Br)c(C)c3c2N)cc1`: the growth was 73.8% with NCI-H23 lung; 47.7% with NCI-H226 lung; 51.2% in the experiment with NCI-H322M lung; 34.9% in the experiment with HOP-62 NSCLC; 54.4% with NCI-H460 lung; -5.03% (active) in the experiment with HOP-92 NSCLC. For the same molecule, the growth was 71.9% with NCI-H522 lung, 67.7% in the experiment on A549/ATCC NSCLC, 30.5% in the experiment on 786-0 renal and 84.9% in the experiment with COLO 205 colon.

As for `N#Cc1c(-c2ccc(Cl)cc2)nc(NN2C(=O)c3ccccc3C2=O)nc1N1CCOCC1`, the growth is 97.2% with NCI-H23 lung; 99.9% in the experiment with NCI-H226 lung; 111% in the experiment with NCI-H322M lung; 97.9% with HOP-62 NSCLC; 106% with NCI-H460 lung; 99.8% in the experiment on HOP-92 NSCLC. Moreover, the growth with NCI-H522 lung was 97.5%; with A549/ATCC NSCLC it was 107%; in the experiment on 786-0 renal, 99.8%; in the experiment on COLO 205 colon, 110%.

`Nc1ncnc2c1C(c1ccc(Br)cc1)c1sc3c(F)cccc3c1O2` (stereo not given): the growth was 88.5% in the experiment on NCI-H23 lung; 81.5% in the experiment with NCI-H226 lung; 95.9% in the experiment on NCI-H322M lung; 90.1% in the experiment on HOP-62 NSCLC; 92.1% in the experiment on NCI-H460 lung; 91.7% in the experiment with HOP-92 NSCLC. The growth is 84.2% with NCI-H522 lung, 99.3% in the experiment on A549/ATCC NSCLC, 99.9% in the experiment with 786-0 renal and 106% in the experiment with COLO 205 colon.

On to `O=C1Nc2ccccc2/C1=C/c1cccn1CCCCn1c2ccccc2c(=O)c2ccccc21`, for which the growth with NCI-H23 lung was 77.4%; in the experiment on NCI-H226 lung, 75.2%; in the experiment with NCI-H322M lung, 101%; with HOP-62 NSCLC it was 77.4%; in the experiment on NCI-H460 lung, 93.7%; in the experiment on HOP-92 NSCLC it was 59.5%. Also, the growth in the experiment on NCI-H522 lung is 68.4%; in the experiment with A549/ATCC NSCLC it was 86.3%; with 786-0 renal, 97%; with COLO 205 colon, 69.8%.

`CCSc1oc(-c2ccccc2)nc1[P+](c1ccccc1)(c1ccccc1)c1ccccc1`: the growth is -11.8% (active) in the experiment on NCI-H23 lung; -2.47% (active) with NCI-H226 lung; -6.18% (active) in the experiment with NCI-H322M lung; 0.275% (active) in the experiment on HOP-62 NSCLC; 0.695% (active) in the experiment on NCI-H460 lung; -27.9% (active) in the experiment with HOP-92 NSCLC. The growth is -20.3% (active) in the experiment on NCI-H522 lung, 9.29% (active) in the experiment on A549/ATCC NSCLC, 13.4% in the experiment with 786-0 renal and -45.5% (active) in the experiment with COLO 205 colon.
